Bioassay records (PubChem BioAssay)
HSF1 inh: HSF1 inhibition; NIH3T3-HGL HSE-luciferase, MG132-induced, luminescence 8 h; active compounds read low; activity change, negative = inhibition, % at 7.5 µM (by protocol); hit rate 0.77% among 300,000; AID 2098;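 active = more than half of replicate wells show activity change below -50%, luminescence cut by over half; inconclusive = some wells, but at most half, below -50%; inactive = no replicate well below -50%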;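 also: luciferase reports HSF-1 transcriptional activity via heat shock element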
HIF activator: HIF pathway transcriptional activation; U2OS HRE-luciferase reporter, luminescence; normalized: DMSO 0%, desferrioxamine 100%; activation, % at 7.5 µM (by protocol); hit rate 0.32% among 300,000; AID 1910;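 active = mean activation of at least 10% of the iron chelator positive control signal, with at least half of replicates also reaching 10%; inconclusive = mean and replicate majority disagree about reaching 10%; inactive = mean and most replicates under 10%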
HSF-1 act: increases HSF-1 driven luciferase reporter signal; NIH3T3-HGL HSF-1 luciferase reporter, MG132, 8 h; 100% = twice DMSO control signal; activation, % at 9 µM; hit rate 1.7% among 300,000; AID 504408;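 active = mean replicate activation of at least 50% with a set share of replicates each reaching 50%; inconclusive = only one of those two conditions met; inactive = mean below 50% and too few replicates reaching it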
ARNT-TACC3 inh: disrupts binding between human ARNT and TACC3; Q9Y6A5; hit rate 0.66% among 390,000; inhibition, % at 9.99 µM; AlphaScreen His-ARNT PAS-B/GST-TACC3 binding, luminescence; TACC3 fragment carries E629A point mutation; AID 623870;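 active = mean inhibition of replicates at least 50% and at least half of replicates each reaching 50%; inconclusive = half or more replicates reach 50% but mean below 50%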
HSP90 refold inh: inhibitors of HSP90 luciferase refolding in rabbit reticulocyte lysate. AID 1789. inhibition, % at 5.6 µM. luciferase refolding luminescence, 3 h. hit rate 0.91% among 290,000;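 active = inhibition above the screen-wide mean plus 3 SD, computed separately per campaign, cut at about 16% in these data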;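 also: inhibitors lower the luminescence because luciferase stays unfolded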
HSP90 confirm: confirmation of HSP90 inhibitors; shares compounds with HSP90 refold inh; rabbit reticulocyte lysate, luciferase refolding luminescence, 3 h; inhibition, % at 5.9 µM; hit rate 64% among 2,300; in the data active = inhibition above about 18%
luciferase ctr: counter-screen for HSP90 inhibitors: inhibitors of firefly luciferase. inhibition, % at 5.9 µM. hit rate 48% among 2,300. shares compounds with HSP90 refold inh. AID 1847. purified native firefly luciferase, luminescence;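 active = inhibition above the mean inhibition of all tested sample wells plus 3 SD, cut at about 10% in these data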
Target sequence (P08659 whole entry, looked up): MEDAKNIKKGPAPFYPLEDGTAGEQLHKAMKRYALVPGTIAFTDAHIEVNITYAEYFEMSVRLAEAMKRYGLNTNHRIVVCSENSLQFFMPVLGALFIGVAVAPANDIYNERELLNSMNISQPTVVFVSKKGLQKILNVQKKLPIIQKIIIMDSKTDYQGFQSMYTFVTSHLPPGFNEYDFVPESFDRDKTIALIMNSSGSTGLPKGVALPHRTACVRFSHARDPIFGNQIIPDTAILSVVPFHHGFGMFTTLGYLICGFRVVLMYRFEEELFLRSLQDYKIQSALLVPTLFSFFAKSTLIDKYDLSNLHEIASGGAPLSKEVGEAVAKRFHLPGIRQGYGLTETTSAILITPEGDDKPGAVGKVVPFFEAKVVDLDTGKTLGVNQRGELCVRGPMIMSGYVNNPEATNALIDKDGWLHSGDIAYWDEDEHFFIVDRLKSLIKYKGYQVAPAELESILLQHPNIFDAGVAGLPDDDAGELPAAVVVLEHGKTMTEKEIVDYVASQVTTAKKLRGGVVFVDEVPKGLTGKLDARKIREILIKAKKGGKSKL
Numbers stand for hits; - = inactive; ? = inconclusive; . = not tested or not shown. Hits are enriched below; roughly 3.1% of the tested compounds scored in any of these assays.

SMILES	HSF1 inh	HIF activator	HSF-1 act	ARNT-TACC3 inh	HSP90 refold inh	HSP90 confirm	luciferase ctr
O=C(CSc1ncccc1C(=O)O)c1ccc2ccccc2c1	-	-	-	-	95.5	92.9	-
COc1ccc(/C=N/Nc2nnc(C)n2N)cc1OC	-	-	-	54.3	18.7	-	-
O=C(/C=C/c1ccccc1)Nc1ccc2c(c1)OCCO2	-	-	-	-	32.3	51.4	47.9
COc1ccc(OCc2cc(C(=O)O)c(C)o2)cc1	-	-	-	.	55.2	62.8	28.3
Cc1cccc([C@@H]2[C@@H]3C(=O)N(Cc4ccccc4)C(=O)[C@@H]3[C@]3(Cc4ccc(Cl)cc4)C(=O)N(c4ccc(Br)cc4)C(=O)N23)c1	-	-	-	-	27	-	-
O=C(C[C@@H]1CC[C@H](NC(=O)Cc2ccccn2)[C@H](CO)O1)NCCCN1CCOCC1	.	.	.	-	.	.	.
CCCNC(=O)N1C[C@H](O)COC[C@H]2O[C@@H](CC(=O)OC)CC[C@@H]21	.	.	.	-	.	.	.
COc1ccc(NC(=O)CN(C)C(=O)c2ccc(N3CCCCC3)c([N+](=O)[O-])c2)cc1	-	-	-	-	.	.	.
O=C(Nc1ccc2c(c1)OCO2)N[C@H]1CC[C@H](CCNC(=O)C2CC2)O[C@@H]1CO	.	.	.	-	.	.	.
Cc1ccc(S(=O)(=O)N(C)C[C@H]2OCCCC[C@H](C)Oc3ccc(NS(=O)(=O)c4cn(C)cn4)cc3C(=O)N([C@@H](C)CO)C[C@H]2C)cc1	.	.	.	-	.	.	.
O=C(N/N=C/c1ccc(O)cc1)c1ccc(NC(=O)c2ccccc2Br)cc1	-	-	-	-	20	-	-
O=C(Nc1nnc(-c2ccc(F)cc2)s1)c1ccco1	-	-	-	-	50.5	-	-
COc1ccc(C(=O)Nc2cccc(/C=C/c3nc4ccccc4c(=O)[nH]3)c2)cc1	-	-	-	-	28.3	-	-
COc1cccc(S(=O)(=O)N[C@H]2CC[C@@H](CCn3cc(-c4ccccc4)nn3)O[C@@H]2CO)c1	.	.	.	-	.	.	.
CCOc1cc(CN2CCN(CCc3ccccc3)C(CCO)C2)ccc1OC (stereo not drawn)	-	-	-	-	26.7	-	-
COc1ccc(N=Nc2ccc3ccccc3c2)c(O)c1	-	-	-	-	29.8	53.4	54.8
COc1cc2[nH]c(=S)nc(Nc3ccc(NC(C)=O)cc3)c2cc1OC	-	-	-	.	-	.	.
O=c1cc(-c2ccc(Br)cc2)[nH][nH]1	-	-	-	-	-	.	.
CN(C)c1ccc(/C=C/c2nc3ccccc3c(=O)[nH]2)cc1	-	-	-	-	58.8	75.8	72.8
O=C(NCc1ccccc1)Nc1cccn(Cc2ccc(F)cc2)c1=O	-	-	-	-	-	.	.
CC(C)(C)c1ccc(C(=O)NCCc2ccccc2)cc1	-	-	-	-	21.4	53.1	42.9
COc1ccc2c(CC(=O)OCC(=O)N3CCc4ccccc43)coc2c1	-	-	-	-	-	.	.
Cc1ccccc1NC(=S)NNC(=O)c1csc2c1CCC(C)C2 (stereo not drawn)	-68.5	-	-	-	67.0	60.5	52.3
CN=c1scc(-c2ccc([N+](=O)[O-])cc2)n1/N=C/c1ccco1	-	-	-	-	-	.	.
Cc1ccc(N=Nc2ccc3ccccc3c2O)cc1	-72.7	-	-	-	58.7	76.8	72.6
SMILES	HSF1 inh	HIF activator	HSF-1 act	ARNT-TACC3 inh	HSP90 refold inh	HSP90 confirm	luciferase ctr
CN(C)c1ccc(-c2nc3ccccn3c2/N=C/c2ccc(Br)cc2)cc1	-	-	-	-	17.6	35.1	19.3
CC(C)(C)C(=O)Nc1ccc(NC(=O)c2ccco2)nc1	-91	-	-	.	91	89	84
CO[C@@H]1CN(C)C(=O)c2ccc(NC(=O)CN(C)C)cc2OC[C@@H](C)N(C(=O)C2CCOCC2)C[C@H]1C	.	.	.	-	.	.	.
CC(C)CC#Cc1ccc2c(c1)O[C@@H](CN(C)Cc1cccc(F)c1)[C@H](C)CN([C@H](C)CO)S2(=O)=O	.	.	.	-	.	.	.
CCCNC(=O)Nc1ccc2c(c1)OC[C@@H](C)N(C(=O)c1ccccc1F)C[C@H](C)[C@H](OC)CN(C)C2=O	.	.	.	-	.	.	.
C[C@@H]1CN([C@@H](C)CO)C(=O)Cc2cc(NC(=O)CCC(F)(F)F)ccc2O[C@H]1CN(C)S(=O)(=O)c1ccccc1	.	.	.	-	.	.	.
COC(=O)[C@@H](c1ccccc1)N(C)S(=O)(=O)c1cccc(S(=O)(=O)N(C)[C@@H](C(=O)OC)c2ccccc2)c1	-	-	-	-	22.1	-	-
CCCNC(=O)C[C@H]1CC[C@@H]2[C@H](COc3ccc(NC(=O)c4cc(F)cc(F)c4)cc3C(=O)N2C)O1	.	.	.	-	.	.	.
C[C@H]1CN([C@@H](C)CO)C(=O)Cc2cc(NC(=O)CCC(F)(F)F)ccc2O[C@@H]1CN(C)C	.	.	.	-	.	.	.
Cc1cnc(C(=O)Nc2ccc3c(c2)CCC3)cn1	-	-	?	-	17.4	26.6	17.7
COc1cc(SC)ccc1C(=O)Nc1ccccn1	-	-	-	-	18	47	38
CCOc1cc(CNC2CCCC2)ccc1OCc1ccccc1Cl	-	-	-	-	-	.	.
C#CCOCCOCCOCCNc1nc(N2CCN(C(=O)[C@H](Cc3cc4ccccc4[nH]3)n3cc([C@@H](N)C(C)CC)nn3)CC2)nc(N2CCN(C(=O)[C@H](Cc3cc4ccccc4[nH]3)n3cc([C@@H](N)Cc4ccc(O)cc4)nn3)CC2)n1 (stereo partly drawn)	-	-	-	.	21	27	-
Cc1ccc2nc(-c3cccnc3)c(Nc3ccccc3C)n2c1	-	-	-	-	-	.	.
COc1ccccc1S(=O)(=O)Nc1ccc2c(c1)C(=O)N(C)C[C@@H](OC)[C@H](C)CN[C@@H](C)CO2	.	.	.	-	.	.	.
C#CCOCCOCCOCCNc1nc(N2CCN(C(=O)[C@H](Cc3cc4ccccc4[nH]3)n3cc([C@@H](N)CC(C)C)nn3)CC2)nc(N2CCN(C(=O)[C@H](Cc3cc4ccccc4[nH]3)n3cc([C@@H](N)CC(C)C)nn3)CC2)n1	-	-	-	-	20	18	-
CC(=O)Nc1nnc(SCc2ccc(F)cc2)s1	-	-	-	-	-	.	.
COCC(=O)N(C)C[C@H]1Oc2ncc(-c3cccc(OC)c3)cc2C(=O)N([C@@H](C)CO)C[C@H]1C	.	.	.	-	.	.	.
COc1ccc(-c2csc(NC(=S)NC(=O)/C=C/c3ccc(C(C)C)cc3)n2)cc1OC	-	-	-	-	18.9	-	-
COc1cccc(N/C=C/C(=O)c2ccc(C)cc2)c1	-	-	-	-	19.5	34.5	27.8
